Shiga inhibitor – A qHTS for Small Molecule Inhibitors of Shiga Toxin. Vero cells, Shiga toxin protein synthesis inhibition reporter. inhibition, % at 38.7 µM. 290,000 tested, 9.2% active; in the data active = inhibition mostly above about 28%, no sharp cut-off; inactive = mostly below about 43%; note: 0% is about no effect
TbPYK inhibitor – qHTS of Trypanosoma Brucei Inhibitors. Potency, µM (titrated, usually from 76.8 µM), without a hit: at the top dose activity, negative = inhibition, actives largely listed as inhibitors. TbPYK enzyme, Kinase-Glo Plus ATP luminescence, 45 min. 410,000 tested, 0.12% active. pyruvate kinase (Trypanosoma brucei), Q57TT1; note: potency is the fitted concentration of half-maximal effect; % is set by controls: 0 for no effect and ±100 for the full control effect; nearly all actives have a fitted effect of over 50% in size
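TbPYK + substrate in 50 mM TEA pH 7.2, 100 mM KCl, 10 mM MgCl2, 0.05% BSA, 0.01% Tween-20; cpd pinned; ADP 130 uM final; 45 min RT; Kinase-Glo Plus 10 min; luminescence endpoint.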
Sm TGR inh – qHTS Assay for the Inhibitors of Schistosoma Mansoni Peroxiredoxins; AID 485364, 2010; Potency, µM (doses to about 114 µM), without a hit: at the top dose activity change, negative = inhibition, hits mostly inhibitors; Schistosoma mansoni thioredoxin glutathione reductase (TGR), Q962Y6; purified TGR, DTNB reduction, TNB absorbance 405 nm; 360,000 tested, 3% active; note: potency is the fitted concentration of half-maximal effect; % is set by controls: 0 for no effect and ±100 for the full control effect; nearly all actives have a fitted effect of over 60% in size
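First, TGR (20 nM dispensed) and NADPH were mixed with compound. Second, a 15 min room-temperature incubation followed. Third, further NADPH and then DTNB were added to start the reaction. Finally, TNB absorbance was monitored kinetically.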
LmPK inh – qHTS Assay for Inhibitors of Leishmania Mexicana Pyruvate Kinase (LmPK). Q27686. purified LmPK, Kinase-Glo ATP luminescence, 1 h. Potency, µM (titrated, usually from 57.5 µM), for inactives: at the top dose activity change, negative = inhibition, most hits filed as inhibitors. 290,000 tested, 0.37% active. AID 1721, 2009; note: potency is the fitted concentration of half-maximal effect; % is set by controls: 0 for no effect and ±100 for the full control effect
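0.1 nM LmPK, 0.5 mM PEP, 0.1 mM ADP; 50 mM imidazole pH 7.2, 7 mM MgCl2, 50 mM KCl; 1 h RT. Kinase-Glo luminescence readout, normalized to no-enzyme (full inhibition) and uninhibited wells.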
CHX counter – Cycloheximide Counterscreen for Small Molecule Inhibitors of Shiga Toxin; cell reporter, cycloheximide protein synthesis inhibition counterscreen; max response, %; 300,000 tested, 12% active; AID 2314, 2010; in the data active = max response mostly above about 13%, no sharp cut-off; inactive = mostly below about 14%; note: read at 38.3 µM for the half of the compounds with a filed dose; 0% is about no effect
Giardia FBPA inh – qHTS Assay for Inhibitors of Fructose-1,6-bisphosphate Aldolase from Giardia Lamblia. A8B2U2. purified Giardia FBPA. Potency, µM (top dose mostly 59.6 µM), without a hit: at the highest dose activity, negative = inhibition, usual class: inhibitors. 290,000 tested, 0.71% active. AID 2451, 2010; note: potency is the fitted concentration of half-maximal effect; % is set by controls: 0 for no effect and ±100 for the full control effect; nearly all actives have a fitted effect of over 55% in size
Target sequence (A8B2U2 whole entry, looked up): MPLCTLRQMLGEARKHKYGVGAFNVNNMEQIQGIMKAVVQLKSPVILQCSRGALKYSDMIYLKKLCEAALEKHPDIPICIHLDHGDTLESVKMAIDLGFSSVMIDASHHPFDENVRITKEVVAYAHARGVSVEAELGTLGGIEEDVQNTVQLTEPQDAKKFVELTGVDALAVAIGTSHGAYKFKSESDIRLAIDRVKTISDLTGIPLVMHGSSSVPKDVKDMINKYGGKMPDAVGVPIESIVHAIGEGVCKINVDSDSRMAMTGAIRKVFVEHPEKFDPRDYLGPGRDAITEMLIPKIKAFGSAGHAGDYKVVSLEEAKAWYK
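Giardia FBPA (40 nM reagent) was preincubated 10 min at RT with compound (up to 57.5 uM final), then substrate plus GAPDH/TPI/NAD/arsenate coupling system with diaphorase/resazurin was added; resorufin fluorescence (525/598 nm) was read after 20 min.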
The depositor's hits bear a star; ? = inconclusive; · = no result shown. This excerpt belongs to a sample that is enriched for hits. Unless noted, calls come from the whole dose curve; as a rule, active = well fitted curve in the direction sought with a large enough effect; inconclusive = small, poorly fitted or top-dose-only effect, or another doubt; inactive = no such curve, though single readings can be large; an effect the other way counts as inactive or inconclusive.

SMILES | Shiga inhibitor | TbPYK inhibitor | Sm TGR inh | LmPK inh | CHX counter | Giardia FBPA inh
CCN(CCO)CC1CCCC2CCCCC21 (stereo not drawn) | · | -12% | · | · | · | ·
Cc1nc(Cl)c2c(n1)NC1=C(O2)C(=O)CCC1 | 19 | -6% | -5% | -1% | 21* | -4%
CCCOc1ccc(/C(O)=C2/C(=O)C(=O)N(CCCn3ccnc3)C2c2ccc(C)o2)cc1 (stereo not drawn) | 11 | -3% | ? | 10% | -2 | -1%
O=C(N/N=C/c1ccc(OCC(=O)N2CCCC2)cc1)C(=O)NC1CC1 | -5 | 3% | -8% | -1% | -2 | ·
O=C(Nc1ccc(Cl)cc1F)c1oc(=O)c2ccccc2c1-c1ccccc1 | · | 4% | 1% | · | · | ·
COc1ccc(NC(=O)/C(C#N)=C\c2ccc(Br)o2)cc1 | 25 | 0% | -15% | 4% | 22* | 0%
O=C(C=Cc1cccnc1)c1ccccc1 | · | -2% | · | · | · | ·
O=S(=O)(Nc1ccc(-c2nc3cccnc3s2)cc1)c1ccc(Cl)s1 | 16* | 7% | 4% | -4% | 33* | 21%
CC1CCN(C(=O)CSc2nnc(-c3ccco3)o2)CC1 | -2 | -7% | -2% | 0% | -3 | 0%
COCCn1nnnc1C(c1cc2cc(OC)c(OC)cc2[nH]c1=O)N1CCN(c2ccc(O)cc2)CC1 (stereo not drawn) | -15 | ? | 11% | -4% | 1 | ?
COc1ccc2nc(NC(=O)c3ccc(NS(=O)(=O)c4cccs4)cc3)sc2c1 | 23 | -11% | -10% | 0% | 35* | 0%
COc1ccc(CCNC(=O)Cc2c(C)c3cc4c(C)coc4cc3oc2=O)cc1OC | · | -5% | 2% | · | · | ·
O=C(CCc1nc(-c2ccccc2F)no1)NC1CCCCC1 | 9 | -1% | 2% | -5% | 8.6* | 6%
CCC(C(=O)OC)n1cnc2c(cnn2-c2ccc(F)cc2)c1=O (stereo not drawn) | · | -1% | -1% | · | · | ·
COc1ccc2c(c1)CCC1C2=NN(/C(C)=C/C(C)=O)C1c1cccc(F)c1 (stereo not drawn) | 47* | -10% | -22% | -1% | 32* | -28%
COc1cccc(/C=C/c2nc(S(=O)(=O)c3ccccc3)c(N(C)C)o2)c1 | 25 | 23% | ? | 1% | 1 | -3%
Cc1ccc(OCc2ccc(C(=O)NN)o2)cc1C | 31 | -2% | 12% | 3% | 26* | 3%
O=S(=O)(c1ccc(Cl)cc1)c1nc(-c2ccccc2)oc1N1CCN(c2ccccc2)CC1 | · | -1% | 13% | · | · | ·
CCCCN(Cc1ccccc1)c1ncnc2nc[nH]c12 | 31* | 2% | 1% | -4% | 36* | 4%
O=C(COC(=O)c1ccccc1Br)NCCC1=CCCCC1 | 75* | 1% | -7% | 6% | 29* | 5%
COCCNC(=O)COc1ccc(C)cc1C | 37 | -6% | 10% | 3% | 12 | 4%
O=C(Nc1ccc(C(=O)OCc2cc(=O)n3c4c(sc3n2)CCCC4)cc1)c1cccc(F)c1 | · | -5% | 10% | · | · | ·
CN(C)CCCNc1ncnc2sc(-c3ccccc3)cc12 | -11 | -6% | -19% | -12% | -3 | ?
CSc1ccccc1NC(=O)Nc1ccccc1 | 91* | -3% | -19% | ? | 25* | -9%
CC(C)c1ccc(Nc2ncnc3c2c(-c2ccccc2)cn3-c2ccccc2)cc1 | · | -1% | 5% | · | · | ·
O=C(Nc1nc(-c2ccccn2)cs1)c1ccc(S(=O)(=O)N2CCCCC2)cc1 | -2 | · | -16% | 5% | -2 | -23%
Cc1cnc(C(=O)NCCc2ccc(Cl)cc2)cn1 | 73* | 4% | -7% | -7% | 55* | ·
Cc1cc(OCc2cc(C(=O)N3CCN(C)C(=O)[C@@H]3C)no2)cc(C)c1Cl | 9 | -1% | -2% | 3% | 9 | ·
CCc1sc(Nc2ccc(C)cc2Br)nc1-c1cc2cccc(OC)c2oc1=O | · | 3% | -1% | · | · | ·
Cc1c(C)n(Cc2ccccc2)c2ncnc(NCCCN(C)C)c12 | -6 | -2% | 6% | -14% | 0 | 2%
